We go through 10 compounds from PubChem BioAssay (NCATS).

The subject of one test is HEK293. In words: Cytotoxic Profiling of Annotated Libraries Using Quantitative High-Throughput Screening (AID 1296008). For max response: % is set by controls: 0 for no effect and ±100 for the full control effect. Particulars: Five cell lines viability, CellTiter-Glo ATP luminescence, 48-72 h; max response: stronger effect = lower value. Summed up: (§1)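 Cytotoxicity was measured as CellTiter-Glo ATP luminescence, read after 10 min at room temperature. Compound treatment of the cells lasted 48 or 72 hr at 37 degrees Celsius in a qHTS format.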
A general note: Cellular ATP, detected with luciferase, serves as a proxy for viable cell number.

A further test deals with ECU. In words: qHTS profiling for inhibitors of Plasmodium falciparum proliferation (AID 504749). The following applies: P. falciparum in erythrocytes, SYBR Green DNA, 72 h; series mostly up to 28.7 µM. In outline:
(§2)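 In a 72 h erythrocytic culture (37 C, humidified, 5% CO2) at 2.5% hematocrit and 0.3% starting parasitemia, compounds were tested; SYBR Green I in detergent lysis buffer stained parasite DNA overnight.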
A general note: In qHTS, concentration-response curves come from the screen itself.

The test system of a further test is FAB9. Described as above. Particulars: P. falciparum in erythrocytes, SYBR Green DNA, 72 h; series mostly up to 28.7 µM. In outline:
as §2

The subject of the next test is GB4. Described as above. Particulars: P. falciparum in erythrocytes, SYBR Green DNA, 72 h; series mostly up to 28.7 µM. Summed up: as §2
A further test relates to HB3. The description is as above. Particulars: P. falciparum in erythrocytes, SYBR Green DNA, 72 h; series mostly up to 28.7 µM. In outline:
as §2

The subject of the next test is ICS. Described as above. Particulars: P. falciparum in erythrocytes, SYBR Green DNA, 72 h; series mostly up to 28.7 µM. In outline:
as §2

For the next test, the system named is N140. The description is as above. The following applies: P. falciparum in erythrocytes, SYBR Green DNA, 72 h; series mostly up to 28.7 µM. Summed up: as §2
The next test concerns P93_24. The test is described as above. The following applies: P. falciparum in erythrocytes, SYBR Green DNA, 72 h; series mostly up to 28.7 µM. In outline:
as §2

The subject of another test is P94_40. Described as above. The following applies: P. falciparum in erythrocytes, SYBR Green DNA, 72 h; series mostly up to 28.7 µM. Summed up: as §2
The next test relates to PAD. Described as above. The following applies: P. falciparum in erythrocytes, SYBR Green DNA, 72 h; series mostly up to 28.7 µM. In outline:
as §2

In a further test the test system is PC26. Described as above. Particulars: P. falciparum in erythrocytes, SYBR Green DNA, 72 h; series mostly up to 28.7 µM. In outline: as §2
A further test has as its system PC49. The test is described as above. The following applies: P. falciparum in erythrocytes, SYBR Green DNA, 72 h; series mostly up to 28.7 µM. Summed up:
as §2

Another test has as its system SC27B. The test is described as above. Particulars: P. falciparum in erythrocytes, SYBR Green DNA, 72 h; series mostly up to 28.7 µM. Summed up:
as §2

The test system of the next test is TAB109. Described as above. Particulars: P. falciparum in erythrocytes, SYBR Green DNA, 72 h; series mostly up to 28.7 µM. In outline:
as §2

The test system of a further test is TAB113. Described as above. The following applies: P. falciparum in erythrocytes, SYBR Green DNA, 72 h; series mostly up to 28.7 µM. In outline: as §2
The test system of another test is TAB165. The description is as above. Particulars: P. falciparum in erythrocytes, SYBR Green DNA, 72 h; series mostly up to 28.7 µM. Summed up: as §2
In a further test the test system is W2. The description is as above. The following applies: P. falciparum in erythrocytes, SYBR Green DNA, 72 h; series mostly up to 28.7 µM. In outline: as §2
For the next test, the system named is CRL-7250. In words: Cytotoxic Profiling of Annotated Libraries Using Quantitative High-Throughput Screening (AID 1296008). For max response: % is set by controls: 0 for no effect and ±100 for the full control effect. The following applies: Five cell lines viability, CellTiter-Glo ATP luminescence, 48-72 h; max response: stronger effect = lower value. In outline: as §1
The test system of a further test is PC15. In words: qHTS profiling for inhibitors of Plasmodium falciparum proliferation (AID 504749). The following applies: P. falciparum in erythrocytes, SYBR Green DNA, 72 h; series mostly up to 28.7 µM. Summed up: as §2
For a further test, the system named is JCK. The description is as above. The following applies: P. falciparum in erythrocytes, SYBR Green DNA, 72 h; series mostly up to 28.7 µM. In outline:
as §2

Structures are written as SMILES. Results filed as inconclusive are left out. Values without a mark were called inactive. Calls of active or inactive are those of the source. Calls come from the whole dose curve; as a rule, active = well fitted inhibition curve with a large enough effect; inconclusive = small, poorly fitted or top-dose-only effect; inactive = flat fitted curve, though single readings scatter.
Note: nearly all actives have a fitted effect of over 60% in size.
Potency is the fitted concentration of half-maximal effect.

On to `Brc1ccccc1-c1ccccc1`, for which the max response in the test on HEK293 is -9.62%.

With `O=C1NCCN1CCN1CCC(c2cn(-c3ccc(F)cc3)c3ccc(Cl)cc23)CC1`, the Potency with HEK293 was 6.68 µM (active).

As to `CCCCCCCCCCCCCC[N+](C)(C)C`, the Potency in the test with ECU is 4.47 µM (active); with FAB9, 11.2 µM (active); in the test on GB4 it was 5.36 µM (active); in the test on HB3 it was 6.31 µM (active); in the test on ICS, 2.51 µM (active); in the test on N140, 6.31 µM (active). Moreover, the Potency is 5.01 µM (active) in the test on P93_24; 6.31 µM (active) with P94_40; 10 µM (active) with PAD; 6.01 µM (active) with PC26; 6.31 µM (active) in the test with SC27B; 4.47 µM (active) in the test with TAB109. The Potency in the test with TAB113 is 5.01 µM (active); in the test on TAB165, 5.62 µM (active); in the test with W2, 4.26 µM (active); with CRL-7250, 7.5 µM (active); in the test on HEK293, 2.66 µM (active). Further, the Potency entry in the test with PC49 was “inactive”.

Turning to `CC[C@@H]([C@H](C)O)n1ncn(-c2ccc(N3CCN(c4ccc(OC[C@@H]5CO[C@@](Cn6cncn6)(c6ccc(F)cc6F)C5)cc4)CC3)cc2)c1=O`, the Potency in the test on HEK293 is 7.5 µM (active).

For the compound `NC(=O)C1(N2CCCCC2)CCN(CCCN2c3ccccc3CCc3ccc(Cl)cc32)CC1`, the Potency in the test with HEK293 was 10.6 µM (active).

Take `Nc1ccc2cc3ccc(N)cc3nc2c1`: the Potency is 8.91 µM (active) in the test with FAB9; 13.5 µM (active) with GB4; 2.82 µM (active) in the test with ICS; 7.57 µM (active) in the test on W2; 7.5 µM (active) with CRL-7250; 2.37 µM (active) in the test on HEK293.

Consider `CC(C)(C)c1ccc(O)c(O)c1`, for which the Potency with HEK293 was 12.2 µM (active).

`CCOC(=O)c1cc(=O)c2c(OCC(COc3cccc4oc(C(=O)OCC)cc(=O)c34)OC(=O)[C@@H](N)CCCCN)cccc2o1`: the max response with HEK293 is 4.3%.

Regarding `CCCCCCCCCCCCCCCC[N+](C)(C)Cc1ccccc1`, the Potency is 3.16 µM (active) with ECU; 10 µM (active) in the test on FAB9; 5.36 µM (active) in the test with GB4; 2.82 µM (active) in the test with ICS; 14.1 µM (active) in the test with N140; 1.12 µM (active) in the test on P93_24. The Potency with P94_40 is 1.58 µM (active); with PAD, 5.62 µM (active); with PC15, 7.94 µM (active); in the test on PC26 it was 9.53 µM (active); with PC49, 10 µM (active); in the test with SC27B it was 1 µM (active). Also, the Potency is 3.98 µM (active) with TAB109; 14.1 µM (active) with TAB113; 12.6 µM (active) in the test on TAB165; 4.26 µM (active) in the test with W2; 5.31 µM (active) in the test on HEK293.

For `O=C(Nc1ccc(Cl)cc1)Nc1ccc(Cl)c(Cl)c1`, the Potency with ECU was 3.55 µM (active); in the test with FAB9, 5.01 µM (active); in the test on GB4, 2.39 µM (active); in the test on HB3, 11.2 µM (active); with ICS, 0.631 µM (active); in the test on JCK it was 10 µM (active). Further, the Potency with N140 was 2 µM (active); in the test with P93_24 it was 3.55 µM (active); in the test on P94_40, 2.82 µM (active); in the test with PAD it was 2.24 µM (active); with PC15 it was 2.51 µM (active); with PC26, 1.51 µM (active). The Potency is 2.24 µM (active) with PC49; 2.24 µM (active) in the test on SC27B; 3.55 µM (active) in the test with TAB109; 2.24 µM (active) with TAB113; 1.78 µM (active) in the test with TAB165; 3.01 µM (active) in the test with W2. Also, the Potency in the test on HEK293 is 7.5 µM (active).
